Screens deposited in PubChem BioAssay by National Center for Advancing Translational Sciences (NCATS).
ClpP mod: qHTS Assay for Activators of ClpP. ATP-dependent Clp protease proteolytic subunit (Bacillus subtilis (strain 168)), P80244. purified B. subtilis ClpP, FRET peptide cleavage, 20 min. Potency, µM (series often up to 57.5 µM). hit rate 1.9% among 340,000. AID 651965, 2013; active = well fitted falling curve with a large enough effect; inconclusive = small, poorly fitted or top-dose-only effect; inactive = no such curve, though single readings can be large or run the other way; also: the source files actives as falling curves though it sought activators and does not explain the sign; nearly all actives have a fitted effect of over 65% in size
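ClpP 10 microg/mL final, pH 8 Tris/KCl buffer with BSA, glycerol, Tween-20; compound pinned in; FRET-FV substrate; RT 20 min; Ex320/Em430; ΔFRET vs ADEP 5.8 microM, DMSO, no enzyme.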
TDP1 block: blocks human tyrosyl-DNA phosphodiesterase 1; Q9NUW8; hit rate 0.28% among 350,000; Potency, µM (highest dose often 130 µM), usual class: inhibitors; recombinant TDP1, AlphaScreen DNA substrate cleavage; also: nearly all actives have a fitted effect of over 40% in size
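Here, a 5' biotin and 3' phosphotyrosine-FITC DNA oligonucleotide reports Tdp1 activity: intact substrate bridges AlphaScreen beads, while cleavage leaves a 3' phosphate and drops signal. All incubations at room temperature.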
TDP1 cell CPT: DT40-hTDP1 cell growth loss with CPT | chicken DT40 Tdp1-/-;hTDP1 cells + 20 nM CPT, ATP luminescence, 48 h | Potency, µM (titrated, usually from 46.2 µM), actives largely listed as inhibitors | hit rate 12% among 420,000; also: nearly all actives have a fitted effect of over 55% in size
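Chicken DT40 Tdp1-/- cells stably complemented with human TDP1 were seeded at 400 cells/well in medium containing 20 nM camptothecin, exposed to pin-transferred compounds, and grown at 37 °C for at least 48 hr. Viability was read as ATP luminescence.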
TDP1 cell noCPT: qHTS for Inhibitors of human tyrosyl-DNA phosphodiesterase 1 (TDP1): qHTS in cells in absence of CPT | DT40 Tdp1-/- hTDP1 cells, no CPT, ATP luminescence, 48 h | Potency, µM (titrated, usually from 46.2 µM), most hits filed as inhibitors | hit rate 15% among 420,000; also: nearly all actives have a fitted effect of over 55% in size
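Chicken DT40 Tdp1-/- cells stably complemented with human TDP1 were seeded at 400 cells/well with DMSO in place of 20 nM camptothecin. After compound pinning, cells grew at least 48 hr at 37 °C; viability read by CellTiter-Glo luminescence.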
Hits are given with their value; – = inactive; ? = inconclusive; · = no result given; [ ] = another dose, or the depositor's remark. An excerpt weighted towards active compounds, which were near 17% of everything screened. Unless noted, calls follow the shape of the dose curve; as a rule, active = well fitted curve in the direction sought with a large enough effect; inconclusive = small, poorly fitted or top-dose-only effect, or another doubt; inactive = no such curve, though single readings can be large; an effect the other way counts as inactive or inconclusive.

SMILES	ClpP mod	TDP1 block	TDP1 cell CPT	TDP1 cell noCPT
CC1(C)CC(=O)C(C(C2=C(O)CC(C)(C)CC2=O)c2ccc(O)c([N+](=O)[O-])c2)=C(O)C1	·	–	–	–
N#CCCn1c(=O)c(-c2ccc(Cl)cc2)nc2cnc(N3CCOCC3)nc21	·	·	–	–
O=C(Nc1ccc(Cl)c([N+](=O)[O-])c1)ONC1=NCCCCC1	·	–	?	13µM
Oc1ccccc1C1CC(c2cccs2)=NC(c2cccc(Br)c2)N1 (stereo not given)	–	–	14.6µM	20.6µM
Cc1ccc([N+](=O)[O-])cc1S(=O)(=O)Nc1ccc(-c2ccc(N3CCCC3)nn2)cc1	–	·	–	–
Cc1nn(CC(=O)N2CCc3ccccc3C2)c(C)c1Cl	–	–	–	–
CO/N=C(\C(=O)N[C@@H]1C(=O)N2C(C(=O)O)=C(CSC(=O)c3ccco3)CS[C@H]12)c1csc(N)n1	·	·	–	–
CN(c1ccccc1)c1ccc(/C=C(\C#N)c2nnc3n2CCCCC3)cc1[N+](=O)[O-]	–	–	18µM	12µM
Cc1ccccc1CCNC(=O)Cn1ccc2cc(S(=O)(=O)N3CCCC3)ccc21	–	–	18µM	?
CC(C)C[C@@H](C(=O)N[C@@H](C(=O)O)c1ccccc1)N1C(=O)N2CCc3c([nH]c4ccccc34)[C@@]2(C)C1=O	–	·	–	–
COc1ccc(Cn2nnnc2C(c2ccc(C)cc2)N2CCN(C3CCCC3)CC2)cc1 (stereo not given)	–	–	16µM	9.2µM
CCOCCOc1nc2c(c(=O)n(C)c(=O)n2C)n1Cc1ccc(C)cc1	–	–	?	8.2µM
COc1ccc(/C=C/C(=O)OCC(=O)Nc2cc(C(F)(F)F)ccc2Cl)cc1	–	–	?	11.6µM
N#Cc1ccc(Oc2ccc(NC(=O)C3CC=CCC3C(=O)O)cc2)cc1 (stereo not given)	–	–	–	?
COc1cccc(NC(=O)C2CCCC2)c1	–	–	–	–
COc1ccccc1CCNC(=O)COc1cccc2c1OC(C)(C)C2	·	·	–	23µM
COc1cccc(N2CCN(C(=O)Cn3ncc4c(=O)oc5ccccc5c43)CC2)c1	–	–	16.4µM	18.4µM
O=c1cc(-c2ccco2)oc2c1ccc1ccccc12	–	–	–	–
Cc1ccc2cccc(OCCCOc3ccccc3F)c2n1	–	·	?	?
O=C(c1ccc(CNS(=O)(=O)c2ccc(F)cc2)cc1)N1CCCCCC1	–	·	?	14.6µM
Cc1ccc(S(=O)(=O)N2CCN(C(=O)c3ccc(-n4cncn4)c([N+](=O)[O-])c3)CC2)c(C)c1	–	·	?	?
O=c1cc(C(Cl)(Cl)Cl)oc2c1ccc1ccccc12	–	–	0.15µM	0.52µM
CCc1nc2c(sc3nc(N4CCOCC4)c4c(c32)CC(C)(C)OC4)c(=O)o1	·	–	·	·
COc1ccc(C2=NCCc3cc(OC)c(OC)cc32)cc1	–	–	?	21µM
O=C1c2sc3nc4ccccc4n3c2C(=O)N1c1ccccc1Cl	–	–	2.6µM	7.3µM
SMILES	ClpP mod	TDP1 block	TDP1 cell CPT	TDP1 cell noCPT
COc1cc(CNc2ccc(N3CCCC3)cc2)ccc1OCc1ccccc1F	–	–	3.66µM	4.61µM
CCN(CC)S(=O)(=O)c1ccc(NC(=O)NCc2noc3ccc(C)cc23)cc1	–	–	21µM	23µM
O=C(O)C1C2CCC(C2)C1C(=O)Nc1cccc([N+](=O)[O-])c1 (stereo not given)	·	·	–	–
O=C(Cc1ccccc1)Nc1cccc(-c2cn3cccnc3n2)c1	–	–	?	?
CCC(=O)N1c2ccc(S(=O)(=O)CCC(=O)N3CCN(c4ccccc4F)CC3)cc2CC1C (stereo not given)	–	·	?	16µM
CCc1ccc(Nc2nc(C)cc(C)c2C(N)=O)cc1	–	·	?	6.5µM
COc1ccc(CN(C)C(C)C(=O)Nc2cccc3ccccc23)cc1 (stereo not given)	·	–	?	?
CCOc1ccc(CSc2nc(C)cc(COC)c2C#N)cc1OCC	–	·	?	?
O=C(COC(=O)c1ccc[nH]c1=O)NC1CCCc2ccccc21 (stereo not given)	·	·	–	–
O=C(O)c1cc([N+](=O)[O-])c(NCCC2=CCCCC2)c([N+](=O)[O-])c1	–	–	–	–
CN(C)C(CNc1ccc(C(F)(F)F)cc1[N+](=O)[O-])c1ccccc1 (stereo not given)	·	–	?	?
Cc1cccn2c(=O)c(C=Nc3ccc(Cl)cc3)c(NCCO)nc12	28µM	–	–	–
COC(=O)C1CCCCN1Cc1ccc2c(c1)CN(C(=O)c1ccc(C)s1)CCO2 (stereo not given)	·	·	–[9.04 µM]	–
COc1ccc(OC)c(-c2cc(Cl)c3c(c2)CC(CNC(=O)/C=C/c2ccccn2)O3)c1 (stereo not given)	·	·	–[9.04 µM]	–
CS(=O)(=O)N(CC(=O)Nc1ccccc1Br)Cc1ccccc1	–	–	–	–
CCNC(=S)NNC(=O)c1cc(-c2ccc(OCC)cc2)nc2ccccc12	–	–	5µM	4.5µM
COc1ccc(NC(=O)c2cc(C3CCCCN3C(=O)CCCc3ccccc3)on2)c(C)c1 (stereo not given)	–	·	0.73µM	–
COc1ccc2c(c1OC)C(Cc1ccccc1)N1CCc3cc4c(cc3C1C2)OCO4 (stereo not given)	·	–	5.96µM	11.9µM
CC(=O)Nc1nc(C)c(-c2csc(Nc3ccccn3)n2)s1	–	–	10.3µM	13µM
COc1cc(=O)n2c(c1C(=O)NC(C)c1ccco1)CCN(C(=O)c1cccc(C)c1)CC2 (stereo not given)	·	·	–	–
CC(C)C[C@H](NC(=O)c1ccc(NCc2cnc[nH]2)cc1-c1cccc2ccccc12)C(=O)O	·	–	·	·
COc1ccc(NC(=O)CSCc2cc(=O)n3cc(C)sc3n2)cc1	–	–	–	–
Cc1ccc(N(Cc2cc3ccccc3[nH]c2=O)C(=O)c2cccc(Cl)c2)cc1	–	–	?	?
CC(C)(C)c1nc(N2CCN(C(=O)c3ccco3)CC2)c2nnn(Cc3ccccc3)c2n1	?	–	?	21µM
C[C@H]1CS(=O)(=O)CCN1/N=C\c1ccc([N+](=O)[O-])o1	·	–[21 µM]	·	·
SMILES	ClpP mod	TDP1 block	TDP1 cell CPT	TDP1 cell noCPT
FC(F)(F)COc1nc(N2CCOCC2)nc(N(c2ccccc2)c2ccccc2)n1	?	–	?	21µM
O=C(c1ccccc1O)N(Cc1ccccc1)Cc1ccccc1	·	–	·	·
O=C(NCc1cccnc1)c1cn(-c2ccccc2)nc1-c1ccccc1	·	–	–	–
O=C(Nc1ccccc1)N1CCC2(CC1)CCN(C(=O)c1ccco1)CC2	·	·	–	?
Nn1c(Cc2cccc3ccccc23)nnc1SCc1ccc(Cl)c(Cl)c1	–	–	–	–
Cc1ccc(-c2noc(CCC(=O)NC3CCCC3)n2)cc1	·	–	?	?
